The results in this text go back to PubChem BioAssay AID652115 (Broad Institute, 2013).

Each structure is given as a SMILES string. Values joined by “and” are separate entries in the source; they are usually repeats but may differ in a detail not shown here. Identical values can stand only once. About 3,800 (1.2%) of roughly 330,000 compounds were called active. This is one part of a sample in which actives are shown more often than they occur. No stated cut-off is given here; in the data, active means inhibition above about 15%; inconclusive means no clear call, values can overlap the other calls; inactive means below that.

In this test the target is NAD-dependent protein deacylase sirtuin-5, mitochondrial (Homo sapiens) (UniProt Q9NXA8). The experiment in a line: blockers of sirtuin-5 deacylase activity – biochemical, fluorescence imaging, single point, set 5, primary screen (AID 652115). The settings on record: Purified SirT5, succinyl-peptide AMC, trypsin-coupled fluorescence; at 15 µM; hits give high values.
Sequence of NAD-dependent protein deacylase sirtuin-5, mitochondrial (Homo sapiens) (Q9NXA8 whole entry, looked up): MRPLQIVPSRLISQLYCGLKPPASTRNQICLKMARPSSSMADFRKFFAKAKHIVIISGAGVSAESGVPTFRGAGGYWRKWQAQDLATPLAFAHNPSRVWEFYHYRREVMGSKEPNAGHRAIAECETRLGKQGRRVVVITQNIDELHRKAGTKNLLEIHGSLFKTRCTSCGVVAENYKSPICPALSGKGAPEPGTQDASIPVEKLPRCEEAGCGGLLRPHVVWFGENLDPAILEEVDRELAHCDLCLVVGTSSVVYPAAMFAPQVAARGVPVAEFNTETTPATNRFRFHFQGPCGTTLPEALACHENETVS
`CC(C)NC(=O)N(C)C[C@@H]1Oc2c(NC(=O)c3cnccn3)cccc2C(=O)N([C@@H](C)CO)C[C@@H]1C`: the inhibition (in general, the drop in the measured response relative to a control, in per cent) was -2.42% (inactive).

`C[C@H]1CN([C@@H](C)CO)S(=O)(=O)c2ccc(-c3cccc(F)c3)cc2O[C@@H]1CN(C)C`: the inhibition was -1.74% (inactive) and 0.129% (inactive) and -10.4% (inactive).

For `COC(=O)COc1cccc2c(=O)n(CC(=O)NCCc3ccc(OC)c(OC)c3)ccc12`, the inhibition is 15.1% (active).

On to `COc1cc(OC)c(OC)cc1CN1CCN(C(=O)c2cccc3ccccc23)CC1`, for which the inhibition is -1.16% (inactive).

As to `Clc1ncn(CCOc2ccccc2)c1Cl`, the inhibition was -0.177% (inactive).

With `O=C(Cc1ccncc1)N[C@H]1CC[C@H](CCn2cc(-c3ccccc3F)nn2)O[C@@H]1CO`, the inhibition was 25.2% (active).

On to `C[C@@H]1CN([C@@H](C)CO)S(=O)(=O)c2ccc(-c3cccnc3)cc2O[C@H]1CN(C)CC1CCOCC1`, for which the inhibition was 1.51% (inactive).

With `O=C(c1cccnc1)N1CC(=O)N2[C@H](C1)[C@H](c1ccc(-c3ccccc3F)cc1)[C@@H]2CO`, the inhibition is -2.3% (inactive).

For `O=C(C[C@@H]1C[C@@H]2c3cc(NC(=O)C4CCC4)ccc3O[C@@H]2[C@@H](CO)O1)NCc1ccccc1`, the inhibition was 5.94% (inactive).

For the compound `COc1cc(C2C(C(=O)c3ccco3)=C(O)C(=O)N2c2cc(C)on2)ccc1OCc1ccccc1` (centres undefined), the inhibition was -4.04% (inactive).

Regarding `COC(=O)c1ccc([C@@H](O)[C@H](C)C(=O)CC(=O)OC(C)(C)C)cc1`, the inhibition is 37.8% (active).

For `C=C[C@H](OC)[C@@H](O)c1ccc(OC)c(O)c1`, the inhibition is -1.66% (inactive).

Regarding `C[C@@H]1CN([C@H](C)CO)C(=O)c2cccc(NC(=O)CCCCCC(=O)Nc3ccccc3N)c2O[C@H]1CN(C)Cc1ccc(Oc2ccccc2)cc1`, the inhibition is 28.2% (active).

On to `CN1C(=O)c2cc(NS(=O)(=O)c3ccc(Cl)cc3)ccc2OC[C@@H]2O[C@H](CC(=O)O)CC[C@@H]21`, for which the inhibition is -0.474% (inactive).

Take `CN(C)CC(=O)Nc1ccc2c(c1)[C@H]1C[C@H](CC(=O)NCc3ccccc3)O[C@@H](CO)[C@H]1O2`: the inhibition was -5.86% (inactive).

`C[C@@H]1CN([C@H](C)CO)C(=O)c2cccc(NC(=O)c3cnccn3)c2O[C@@H]1CN(C)Cc1ccc(C(=O)Nc2ccccc2N)cc1`: the inhibition is 15.1% (active).

For `CCOc1ccccc1Nc1ccc(C(=O)O)cc1[N+](=O)[O-]`, the inhibition was -0.287% (inactive).

In the case of `Cc1ccc(Cn2cc(CN3CC(N4CCN(C)CC4)CS3(=O)=O)nn2)cc1` (centres undefined), the inhibition is 3.71% (inactive).

Consider `C[C@H](CO)N1C[C@H](C)[C@@H](CN(C)Cc2cccnc2)Oc2cc(C3=CCCC3)ccc2S1(=O)=O`, for which the inhibition was 0.149% (inactive).
